Test results taken from PubChem BioAssay (NCI).
This is part of a sample that, as a whole, favours compounds with a hit. Of some 83,000 tested, about 20% had one in any assay.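 Note: values are percent growth. 100 is the growth of untreated cells, values between 100 and 0 indicate rising inhibition; between -100 and 0 indicates cell death.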 Unmarked numbers belong to inactive results. The source made the active and inactive calls. How the source made its calls: active means growth percent below 10; inactive means the rest.

How the values were obtained:
Assay in all cases: NCI-60 one-dose screen, 48 h (100 = growth as untreated, 0 = no growth, -100 = all killed)
Conditions in all cases: 10 µM
HCT-15 colon = test system: HCT-15 colon
HT29 colon = test system: HT29 colon
SNB-75 CNS = test system: SNB-75 CNS
SNB-19 CNS = test system: SNB-19 CNS
U251 CNS = test system: U251 CNS
SK-MEL-5 melanoma = test system: SK-MEL-5 melanoma
UACC-62 melanoma = test system: UACC-62 melanoma
LOX IMVI melanoma = test system: LOX IMVI melanoma
SK-MEL-28 melanoma = test system: SK-MEL-28 melanoma

Compound	growth (HCT-15 colon)	growth (HT29 colon)	growth (SNB-75 CNS)	growth (SNB-19 CNS)	growth (U251 CNS)	growth (SK-MEL-5 melanoma)	growth (UACC-62 melanoma)	growth (LOX IMVI melanoma)	growth (SK-MEL-28 melanoma)
CC(=O)Nc1ccc(-c2cn(-c3cccc(C(=O)Nc4cccc(OC(F)(F)F)c4)c3)nn2)cn1	87.3%	96.9%	118%	113%	73.6%	97%	73.5%	88.6%	92.8%
Nc1nc(Nc2ccc(Cl)cc2)n(Cc2cccc(Br)c2)n1	-52.7% (active)	11.4%	-23.9% (active)	-12.3% (active)	-12.4% (active)	-100% (active)	-82.3% (active)	-84.6% (active)	-61.1% (active)
COc1ccc(/C(CSc2nnc(-c3c[nH]c4ccccc34)n2-c2ccccc2)=N/O)cc1	15.3%	32%	63.3%	40.3%	39.4%	-10.2% (active)	31.4%	-78.2% (active)	37.4%
O=C1CCC(N2Cc3cc(NC(=O)COc4ccccc4)ccc3C2=O)C(=O)N1 (stereo unspecified)	25.4%	79.5%	46.4%	66.7%	86.8%	74.2%	84.4%	108%	95.9%
O=C(CNc1nc(-c2ccccc2)cs1)Nc1ccc(Cl)cc1[N+](=O)[O-]	-78.5% (active)	-14.8% (active)	-19.2% (active)	5.15% (active)	-52.1% (active)	-100% (active)	-70.5% (active)	-97.2% (active)	-69.4% (active)
COc1cc(-c2nc3cc(Cl)c(Cl)cc3[nH]2)ccc1OCc1nnc(-c2ccc(Br)cc2)o1	3.31% (active)	10%	-58.8% (active)	41.5%	1.03% (active)	3.12% (active)	-42.1% (active)		-25% (active)
COC(=O)c1c(C(=O)OC)c2n(c1C)[C@@H]([C@@H](C)[C@H]1CC[C@H]3[C@@H]4CCC5=CC(=O)CC[C@]5(C)[C@H]4CC[C@]13C)SC2	22.2%	32.9%	51.1%	54.2%	38.9%	-87% (active)	40.6%	28.4%	43.1%
O=C(Nc1ccc(I)cc1F)c1cc(-c2ccc(F)cc2F)ccc1O	5.34% (active)	17%	-23.7% (active)	11.3%	4.61% (active)	-75.3% (active)	-14.4% (active)	6.5% (active)	4.38% (active)
